Compounds with a hit are over-represented: about 7.9% of the library has one in this group of screens.
Shh pathway inh = Hedgehog pathway signaling inhibitors, primary screen, luminescence, Shh-LIGHT2 cells, Gli-luciferase | inhibition, % (concentration not given with the values) | actives 2.1% (n = 22,000) | Shh-LIGHT2 Gli-luciferase reporter, 30 h;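 active = mean inhibition across valid replicates above about 65%, limit read from the data; inconclusive = mean under the limit, yet half or more replicates past it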;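 also: pathway switched on by Shh-conditioned medium diluted 1 in 25 in low serum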
MITF inh = inhibitors of MITF, primary screen, MITF inhibitor project, cell-based, luminescence. TRPM1 promoter luciferase, 24 h. inhibition, % (no concentration beside the values). actives 0.28% (n = 37,000). AID 2240, 2010; in the data active = inhibition above about 85%; inconclusive = no clear call, values can overlap the other calls; inactive = below about 68%;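 also: human melanocyte line stably carrying TRPM1 promoter luciferase reporter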
NOMO-1 viab = NOMO-1 AML cell viability reduction, primary screen, STK33 inhibitor project, CellTiter-Glo luminescence; NOMO-1 AML viability, 72 h; inhibition, % (no concentration beside the values); actives 7.5% (n = 37,000); in the data active = inhibition above about 80%; inconclusive = no clear call, values can overlap the other calls
Active calls of the source: *; ? = inconclusive; . = no result given; ! = not confirmed by another sample.

SMILES | Shh pathway inh | MITF inh | NOMO-1 viab
COC(=O)c1sc(SCCOC(=O)c2ccccc2Cl)c2c1CC(C)(C)CC2=O | 8 | 4 | 6
NC(=O)C1CCN(CCC(=O)Nc2ccc(F)cc2)CC1 | . | -5 | 2
COc1ccc(NC(=O)Nc2cccc3c2O[C@@H](CN(C)S(=O)(=O)c2ccc(Cl)cc2)[C@@H](C)CN([C@@H](C)CO)C3=O)cc1 | 101* | -8 | 24
Cc1sc2ncnc(SCC(=O)Nc3ccc(F)cc3)c2c1C | . | 4 | 6
COc1cc(S(=O)(=O)n2cnc3ccccc32)c(OC)cc1Cl | . | 0 | 84*
COc1ccc(-c2cc(=O)c3ccccc3o2)cc1 | -74 | 4 | 23
COC(=O)c1ccccc1NC(=O)CSc1nc2c(c(C(F)(F)F)n1)CCCC2 | . | -10 | 16
Cc1cc(C(=O)Sc2cccc(C(F)(F)F)c2)nn1C(C)(C)C | -11 | -17 | 55
Cc1nc(-c2ccccc2O)n(CCN2CCOCC2)n1 | . | -24 | -2
COc1cccc(C(=O)COc2ccc(NC(=O)c3ccccc3Cl)cc2)c1 | . | -18 | -1
Cc1ccc(S(=O)(=O)N(C)C[C@H]2Oc3ccc(NC(=O)CCN4CCOCC4)cc3C(=O)N([C@@H](C)CO)C[C@H]2C)cc1 | -1 | 3 | 4
C[C@H](CO)N1C[C@H](C)[C@H](CN(C)Cc2ccccc2)Oc2ccc(NS(=O)(=O)c3ccc(Cl)cc3)cc2C1=O | . | -16 | 17
C[C@@H]1CN([C@H](C)CO)C(=O)Cc2cc(NS(=O)(=O)c3ccc(Cl)cc3)ccc2O[C@@H]1CN(C)Cc1ccc(Oc2ccccc2)cc1 | 34 | -5 | 82*
C[C@@H]1CN([C@@H](C)CO)C(=O)c2cccc(NC(=O)c3nc4ccccc4s3)c2O[C@@H]1CN(C)Cc1ccc2c(c1)OCO2 | -55 | 11 | 90*
COc1ccc(-c2cc3cc(OC)c(OC)cc3c(Cc3ccccc3)n2)cc1 | 40 | -16 | 35
Cc1ccc(C)c(NC(=O)CC2C(=O)N(c3ccccc3)C(=S)N2Cc2ccco2)c1 (stereo not given) | . | 5 | 50
COc1ccc(NC(=O)N(C)C[C@@H]2Oc3ccc(NS(=O)(=O)c4ccc(Cl)cc4)cc3C(=O)N([C@H](C)CO)C[C@H]2C)cc1 | . | -9 | -11
COc1nnc(-c2ccc(N3CCOCC3)c(NS(=O)(=O)c3ccc(Cl)cc3)c2)c2ccccc12 | . | 10 | 10
C[C@@H]1CCCCO[C@@H](CN(C)C(=O)Nc2ccc3c(c2)OCO3)[C@@H](C)CN([C@H](C)CO)C(=O)c2cc(NS(=O)(=O)c3ccccc3)ccc2O1 | 16 | -2 | 7
FC(F)(F)c1cccc(NC(=S)Nc2cccnc2N2CCC(C(F)(F)F)CC2)c1 | -2 | 19 | ?
O=C(CSc1n[nH]c(-c2ccccc2)n1)Nc1sc2c(c1C(=O)Nc1ccccc1)CCCC2 | . | 44 | 26
Cc1nc(C2C(=O)c3ccc(O)c(O)c3OC2C(F)(F)F)cs1 (stereo not given) | -2 | 23 | 107*
COc1ccc(NC(=O)CSc2nnc(N)s2)cc1Cl | . | -19 | -11
COc1ccc(S(=O)(=O)N(C)C[C@@H]2Oc3ccc(NS(=O)(=O)c4c(C)noc4C)cc3C(=O)N([C@@H](C)CO)C[C@@H]2C)cc1 | . | -13 | 6
COc1cc(O)c2c(=O)cc(-c3cc(OC)c(OC)c(O)c3OC)oc2c1 | -3 | -58 | -3
SMILES | Shh pathway inh | MITF inh | NOMO-1 viab
Cc1cc(Cl)ccc1OC(C)C(=O)Nc1cccc(NC(=O)c2ccco2)c1 (stereo not given) | . | 15 | 42
C[C@H]1CN([C@@H](C)CO)C(=O)Cc2cc(NC(=O)NC3CCCCC3)ccc2O[C@@H]1CN(C)Cc1ccccc1 | -14 | -3 | 27
C[C@@H]1CN([C@H](C)CO)C(=O)Cc2cc(NC(=O)CCCCCC(=O)Nc3ccccc3N)ccc2O[C@@H]1CN(C)Cc1ccncc1 | . | 4 | 24
COC(=O)NC(Nc1ccccc1C(F)(F)F)C(=O)c1ccccc1 (stereo not given) | 0 | 3 | 25
CC1CCc2c(sc3ncnc(SCC(=O)Nc4ccc5c(c4)OCCO5)c23)C1 (stereo not given) | . | -9 | 37
C[C@@H]1CN([C@@H](C)CO)C(=O)c2cc(NC(=O)Nc3ccc4c(c3)OCO4)ccc2O[C@H]1CN(C)Cc1ccc(C(=O)Nc2ccccc2N)cc1 | . | 2 | 58
C[C@H](CO)N1C[C@H](C)[C@H](CN(C)S(=O)(=O)c2ccc(F)cc2)Oc2ccc(NS(=O)(=O)c3ccccc3)cc2CC1=O | -9 | -5 | 12
Cc1nn(Cc2cccc(C(=O)NC(=O)Nc3ccc(Cl)cc3)c2)c(C)c1Br | 14 | 1 | 107*
C[C@H](CO)N1C[C@H](C)[C@H](CN(C)Cc2ccc(Cl)c(Cl)c2)Oc2ccc(NC(=O)Nc3cccc4ccccc34)cc2CC1=O | -16 | 19 | 40
Cc1ccc(S(=O)(=O)N(C)C[C@@H]2Oc3c(NC(=O)Nc4ccc(C(F)(F)F)cc4)cccc3C(=O)N([C@H](C)CO)C[C@H]2C)cc1 | -5 | 3 | ?
COc1ccc(CN(C)C[C@@H]2Oc3ccc(NC(=O)Nc4ccc(C(F)(F)F)cc4)cc3C(=O)N([C@@H](C)CO)C[C@H]2C)cc1 | 28 | -13 | 117*
C[C@H](CO)N1C[C@H](C)[C@H](CN(C)C(=O)Nc2ccc(C(F)(F)F)cc2)Oc2c(NC(=O)NC3CCCCC3)cccc2C1=O | 2 | 8 | 106*
O=C1Cc2c([nH]c3ccc([N+](=O)[O-])cc23)-c2ccccc2N1 | -423 | -2 | 99*
Cc1ccc(Nc2nc(N)nc(CN3CCN(C(c4ccccc4)c4ccccc4)CC3)n2)cc1 | . | 47 | 89*
C[C@@H]1CCCCO[C@@H](CN(C)Cc2ccc(C(=O)Nc3ccccc3N)cc2)[C@@H](C)CN([C@H](C)CO)C(=O)c2cc(NC(=O)Cc3ccccc3)ccc2O1 | . | -3 | 127*
O=C1CC(Sc2nnc(-c3ccccc3O)o2)C(=O)N1c1ccccc1 (stereo not given) | . | -1 | 122*
C[C@H](CO)N1C[C@H](C)[C@H](CN(C)S(=O)(=O)c2cn(C)cn2)Oc2c(NS(=O)(=O)c3ccccc3)cccc2C1=O | 4 | 4 | 22
C[C@H]1CN([C@@H](C)CO)C(=O)c2cccc(NC(=O)CCCCCC(=O)Nc3ccccc3N)c2O[C@@H]1CN(C)Cc1ccc2c(c1)OCO2 | . | 52 | 121*
C[C@H]1CN([C@@H](C)CO)C(=O)Cc2cc(NC(=O)Nc3cccc4ccccc34)ccc2O[C@@H]1CN(C)Cc1ccc(-c2ccccc2)cc1 | -28 | 3 | 96*
CC[n+]1c(C=C2C=C(C)CC(C)C2)sc2ccccc21 (stereo not given) | 22 | 44 | 126*
C[C@@H]1CN([C@H](C)CO)C(=O)c2cccc(NC(=O)c3ccncc3)c2O[C@H]1CN(C)S(C)(=O)=O | -2 | -23 | -22
Cc1occc1-c1nnc(SCC(=O)Nc2ccccc2[N+](=O)[O-])n1-c1ccccc1 | . | 20 | 26
